Results as given in PubChem BioAssay (NCATS).
Results filed as inconclusive are left out. Activity calls are given as the source filed them. Calls follow the shape of the dose curve; as a rule, active = well fitted inhibition curve with a large enough effect; inconclusive = small, poorly fitted or top-dose-only effect; inactive = flat fitted curve, though single readings scatter. Where a SMILES comes first, the peptide text is derived from it.

Columns and labels:
[1] = molecular target: Glutathione peroxidase 1 (Homo sapiens) (UniProt P07203); test: Primary qHTS Assay for Inhibitors of Recombinant Selenoprotein Glutathione Peroxidase 1 (GPX1) (AID 1845191); also: nearly all actives have a fitted effect of over 65% in size
Glutathione peroxidase 1 (Homo sapiens), sequence (P07203 whole entry, looked up): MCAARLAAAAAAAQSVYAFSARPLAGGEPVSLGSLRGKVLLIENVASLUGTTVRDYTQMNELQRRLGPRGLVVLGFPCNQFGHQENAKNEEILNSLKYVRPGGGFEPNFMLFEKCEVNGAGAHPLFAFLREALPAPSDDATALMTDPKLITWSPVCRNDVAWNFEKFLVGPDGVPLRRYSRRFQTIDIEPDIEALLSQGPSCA
Procedure, shortened: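 10 nM GPX1 + cpd, 30 min RT; start w/ 1 mM GSH, 0.5 mM cumene hydroperoxide, 0.5 mM NADPH, 100 nM GR, 0.01% BSA; buffer 50 mM Tris-HCl pH 7.5, 2 mM EDTA, 150 mM NaCl; Fl 340/450, 0 & 15 min.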

[2] = molecular target: Phospholipid hydroperoxide glutathione peroxidase GPX4 (Homo sapiens) (UniProt P36969); test: Primary qHTS Assay for Inhibitors of Recombinant Selenoprotein Glutathione Peroxidase 4 (GPX4) (AID 1845192); also: nearly all actives have a fitted effect of over 65% in size
Phospholipid hydroperoxide glutathione peroxidase GPX4 (Homo sapiens), sequence (P36969 whole entry, looked up): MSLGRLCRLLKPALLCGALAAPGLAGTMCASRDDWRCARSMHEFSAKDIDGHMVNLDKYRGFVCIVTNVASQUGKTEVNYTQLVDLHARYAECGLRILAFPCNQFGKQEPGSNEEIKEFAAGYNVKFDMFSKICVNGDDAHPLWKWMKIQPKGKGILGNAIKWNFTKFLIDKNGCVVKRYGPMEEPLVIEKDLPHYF
Procedure, shortened: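 NADPH consumption, followed by fluorescence at 340/450 nm between 0 and 15 min, reports GPX4 activity via coupled glutathione reductase (100 nM). Enzyme 200 nM was pre-exposed to compound 30 min; 0.5 mM cumene hydroperoxide and 1 mM GSH served as substrates.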

[3] = molecular target: Luciferin 4-monooxygenase (Photinus pyralis) (UniProt P08659); test: Primary firefly luciferase (FLuc) qHTS assay for identification of artifact compounds. (AID 1845220); also: nearly all actives have a fitted effect of over 60% in size
Procedure, shortened: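 Compounds sat 15 min at room temperature with 10 uM luciferin and 10 uM ATP (pH 7.6 Tris acetate). Firefly luciferase (10 nM final) was then added, and luminescence was read 5 min later. Data normalized to no-enzyme and DMSO controls were Hill-fitted.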

Measured: Potency

CC(C)C1NC(=O)CNC(=O)C2CCCN2C(=O)C(Cc2c[nH]c3ccccc23)NC(=O)CNC(=O)C(Cc2ccc(O)cc2)NC(=O)CNC1=O (configuration not stated) (cyclo(GVGYGWP); configuration not given here)
inactive: all assays above

CC[C@@H]1[C@H]2CCCCN3C(=O)C[C@H]([C@@H]4[C@H]1OC(=O)[C@H]4C)[C@@H]23
inactive: all assays above

COC(=O)C1=C[C@@H](O)[C@@H](O)[C@H](O[C@@H]2O[C@H](CO)[C@@H](O)[C@H](O)[C@H]2OC(=O)/C=C/c2ccccc2)C1
inactive: all assays above

O=C(C1OC1/C=C/c1ccc2c(c1)OCO2)N1CCCCC1 (configuration not stated)
inactive: all assays above

CC1=C[C@H]2[C@@H](CC1=O)[C@H](C)C[C@H](O)[C@H]2C(C)C
inactive: all assays above

COc1c2c(c(C)c3c1C(=O)OC3)OC1(C)CC(O)C34OC(OC)(CC(O)C3(C)C1C2)OC4(C)C (configuration not stated)
inactive: all assays above

Nc1nc2c(nc(Sc3ccc(Cl)cc3)n2[C@@H]2O[C@@H]3COP(=O)(O)O[C@H]3[C@H]2O)c(=O)[nH]1
inactive: all assays above

CC(=O)O[C@H]1C[C@@]2(C)[C@@H](CC[C@H]3[C@@]4(C)C=CC(=O)[C@@H](C)[C@@H]4[C@H](OC(C)=O)C(=O)[C@@]32C)/C1=C(\CCC=C(C)C)C(=O)O
inactive: all assays above

C=CC1(C)CC=C2C(CCC3C(C)(C(=O)O)CCCC23C)C1 (configuration not stated)
inactive: all assays above
